# According to the supplement of paper PMC12282887:
# ± gives the standard deviation of the averaged measurements.
# Columns and labels:
# Test in all cases: promoter activity interaction Z-score (Lux/OD deviation from empty-vector control); higher = stronger promoter induction by the compound
# [1] = test system: E. coli BW25113 acrABp lux reporter
# Summary of the method: (§1)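 E. coli BW25113 luxCDABE reporter strains grew at 37°C in 40 µl LB Lennox in 384-well plates, with OD600 and luminescence read every 30 min for 12 h. After integration over 0–8 h for wild type or 1–9 h for deletion strains, wells under 10% of the median growth value were removed. Each score is the Z-transformed residual of growth-normalised luminescence fitted against a control.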
# [2] = test system: E. coli BW25113 micFp lux reporter
# Summary of the method: as §1
# [3] = test system: E. coli BW25113 ompFp lux reporter
# Summary of the method: as §1
# [4] = test system: E. coli BW25113 robp lux reporter
# Summary of the method: as §1
# [5] = test system: E. coli BW25113 soxSp lux reporter
# Summary of the method: as §1
# [6] = test system: E. coli BW25113 tolCp lux reporter
# Summary of the method: as §1
# [7] = 0.13 µg/ml, genetic background: wild type
# [8] = 0.13 µg/ml, genetic background: ΔmarA
# [9] = 0.13 µg/ml, genetic background: Δrob
# [10] = 0.13 µg/ml, genetic background: ΔsoxS
# [11] = 0.26 µg/ml, genetic background: wild type
# [12] = 0.26 µg/ml, genetic background: ΔmarA
# [13] = 0.26 µg/ml, genetic background: Δrob
# [14] = 0.26 µg/ml, genetic background: ΔsoxS
# [15] = 0.52 µg/ml, genetic background: wild type
# [16] = 0.52 µg/ml, genetic background: ΔmarA
# [17] = 0.52 µg/ml, genetic background: Δrob
# [18] = 0.52 µg/ml, genetic background: ΔsoxS
smiles,measurement,setting,value
CNC(C)C1CCC(N)C(OC2C(N)CC(N)C(OC3OCC(C)(O)C(NC)C3O)C2O)O1 (configuration not stated) [Gentamicin],promoter activity interaction Z-score,[1]; [7],-0.258 ± 0.098
same,promoter activity interaction Z-score,[1]; [8],0.731 ± 0.32
same,promoter activity interaction Z-score,[1]; [9],0.126 ± 0.055
same,promoter activity interaction Z-score,[1]; [10],0.158 ± 0.14
same,promoter activity interaction Z-score,[1]; [11],-0.117 ± 0.18
same,promoter activity interaction Z-score,[1]; [12],0.35 ± 0.15
same,promoter activity interaction Z-score,[1]; [13],0.483 ± 0.18
same,promoter activity interaction Z-score,[1]; [14],0.0843 ± 0.06
same,promoter activity interaction Z-score,[1]; [15],0.311 ± 0.023
same,promoter activity interaction Z-score,[1]; [16],0.396 ± 0.21
same,promoter activity interaction Z-score,[1]; [17],0.801 ± 0.45
same,promoter activity interaction Z-score,[1]; [18],0.744 ± 0.39
same,promoter activity interaction Z-score,[2]; [7],-0.256 ± 0.0079
same,promoter activity interaction Z-score,[2]; [8],-0.00364 ± 0.024
same,promoter activity interaction Z-score,[2]; [9],-0.0412 ± 0.1
same,promoter activity interaction Z-score,[2]; [10],0.232 ± 0.23
same,promoter activity interaction Z-score,[2]; [11],-0.302 ± 0.26
same,promoter activity interaction Z-score,[2]; [12],0.035 ± 0.072
same,promoter activity interaction Z-score,[2]; [13],0.115 ± 0.15
same,promoter activity interaction Z-score,[2]; [14],0.509 ± 0.23
same,promoter activity interaction Z-score,[2]; [15],-0.614 ± 0.016
same,promoter activity interaction Z-score,[2]; [16],0.0535 ± 0.039
same,promoter activity interaction Z-score,[2]; [17],0.114 ± 0.013
same,promoter activity interaction Z-score,[2]; [18],0.235 ± 0.36
same,promoter activity interaction Z-score,[3]; [7],-0.504 ± 0.27
same,promoter activity interaction Z-score,[3]; [8],-0.192 ± 0.27
same,promoter activity interaction Z-score,[3]; [9],0.285 ± 0.14
same,promoter activity interaction Z-score,[3]; [10],0.28 ± 0.15
same,promoter activity interaction Z-score,[3]; [11],-1.09 ± 0.052
same,promoter activity interaction Z-score,[3]; [12],-0.0939 ± 0.49
same,promoter activity interaction Z-score,[3]; [13],-0.00259 ± 0.23
same,promoter activity interaction Z-score,[3]; [14],0.504 ± 0.56
same,promoter activity interaction Z-score,[3]; [15],-0.826
same,promoter activity interaction Z-score,[3]; [16],-0.127 ± 0.14
same,promoter activity interaction Z-score,[3]; [17],-0.414
same,promoter activity interaction Z-score,[3]; [18],0.191 ± 0.32
same,promoter activity interaction Z-score,[4]; [7],-0.805 ± 0.067
same,promoter activity interaction Z-score,[4]; [8],-0.513 ± 0.77
same,promoter activity interaction Z-score,[4]; [9],0.0663 ± 0.25
same,promoter activity interaction Z-score,[4]; [10],-0.014 ± 0.43
same,promoter activity interaction Z-score,[4]; [11],-0.862 ± 1.1
same,promoter activity interaction Z-score,[4]; [12],0.245 ± 0.6
same,promoter activity interaction Z-score,[4]; [13],-0.248 ± 0.75
same,promoter activity interaction Z-score,[4]; [14],0.869 ± 0.64
same,promoter activity interaction Z-score,[4]; [15],-1.31 ± 0.28
same,promoter activity interaction Z-score,[4]; [16],-0.148 ± 0.081
same,promoter activity interaction Z-score,[4]; [17],-1.14 ± 0.47
same,promoter activity interaction Z-score,[4]; [18],-0.192 ± 0.46
same,promoter activity interaction Z-score,[5]; [7],-0.176 ± 0.037
same,promoter activity interaction Z-score,[5]; [8],0.0574 ± 0.0087
same,promoter activity interaction Z-score,[5]; [9],0.128 ± 0.056
same,promoter activity interaction Z-score,[5]; [10],0.247 ± 0.13
same,promoter activity interaction Z-score,[5]; [11],-0.318 ± 0.11
same,promoter activity interaction Z-score,[5]; [12],-0.0384 ± 0.093
same,promoter activity interaction Z-score,[5]; [13],0.0805 ± 0.022
same,promoter activity interaction Z-score,[5]; [14],0.308 ± 0.14
same,promoter activity interaction Z-score,[5]; [15],-0.16 ± 0.27
same,promoter activity interaction Z-score,[5]; [16],-0.404 ± 0.039
same,promoter activity interaction Z-score,[5]; [17],-0.462 ± 0.067
same,promoter activity interaction Z-score,[5]; [18],0.162 ± 0.49
same,promoter activity interaction Z-score,[6]; [7],-0.827 ± 0.069
same,promoter activity interaction Z-score,[6]; [8],0.61 ± 0.68
same,promoter activity interaction Z-score,[6]; [9],-0.223 ± 0.083
same,promoter activity interaction Z-score,[6]; [10],0.974 ± 0.11
same,promoter activity interaction Z-score,[6]; [11],-0.519 ± 0.51
same,promoter activity interaction Z-score,[6]; [12],0.897 ± 0.19
same,promoter activity interaction Z-score,[6]; [13],0.252 ± 0.61
same,promoter activity interaction Z-score,[6]; [14],0.0714 ± 0.32
same,promoter activity interaction Z-score,[6]; [15],-0.626 ± 0.67
same,promoter activity interaction Z-score,[6]; [16],-0.251 ± 0.16
same,promoter activity interaction Z-score,[6]; [17],-0.791 ± 0.011
same,promoter activity interaction Z-score,[6]; [18],0.133 ± 0.12
